Compounds with a hit are over-represented: about 3.1% of the library has one in this group of screens.
DENV2 CPE: DENV2-induced cell death inhibition | DENV2-infected cells, cytopathic effect rescue, plate reader | CPE inhibition, % at 9.99 µM | 350,000 compounds, 1.7% hits | AID 651640; in the data active = CPE inhibition above about 20%, passing the limit was not always enough; inconclusive = no clear call, values can overlap the other calls; tested in BHK-21 cells
GSIS activator: GLuc luminescence reporter in INS-1E cells, primary screen for activators of glucose-dependent secretion of insulin; INS-1E GLuc reporter insulin secretion, 2-3 h; activation, % at 16.6 µM; 370,000 compounds, 0.61% hits; AID 743287;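 active = lowest replicate activation of at least 40%, so every replicate reaches that level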
MLL AF4-AF9 inh: blocks AF4 peptide binding to human AF9; AlphaScreen, biotin-AF4 peptide binding to FLAG-AF9; 350,000 compounds, 0.47% hits; inhibition, % at 10 µM; AID 651704; P42568;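 active = every replicate reaching a set inhibition limit, whatever the replicate mean, cut at about 25% in these data; inconclusive = mean inhibition reaches that limit but some replicates miss it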
dFosB act: activators of mouse delta FosB homodimer; purified delta FosB, TAMRA-CDK5 oligo fluorescence polarization; percent of positive-control signal above neutral wells; 340,000 compounds, 0.99% hits; P13346; activation, % at 25 µM;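 active = mean activation above about 17%, with every replicate also reaching it, limit read from the data, passing the limit was not always enough; inconclusive = only one of the two conditions met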
RAD52 inh: RAD52 (human) annealing inhibition; 360,000 compounds, 0.46% hits; P43351; AID 651710; recombinant RAD52 DNA annealing, FRET fluorescence; inhibition, % at 18.7 µM;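 active = every replicate showing at least 50% inhibition; inconclusive = mean inhibition at least 50% but not in every replicate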
RAD54 inh: RAD54 (human) branch migration inhibition. inhibition, % at 10.4 µM. 360,000 compounds, 0.14% hits. AID 602329. RAD54 Holliday junction branch migration, FAM/BHQ fluorescence;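 active = mean normalized replicate activity at least 40 and at least half of replicates scoring 40 or more; inconclusive = only one of the two criteria met; inactive = mean below 40 and under half of replicates reaching 40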;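 also: inhibitors cause a drop in the FAM fluorescence signal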
Target sequence (Q92698 whole entry, looked up): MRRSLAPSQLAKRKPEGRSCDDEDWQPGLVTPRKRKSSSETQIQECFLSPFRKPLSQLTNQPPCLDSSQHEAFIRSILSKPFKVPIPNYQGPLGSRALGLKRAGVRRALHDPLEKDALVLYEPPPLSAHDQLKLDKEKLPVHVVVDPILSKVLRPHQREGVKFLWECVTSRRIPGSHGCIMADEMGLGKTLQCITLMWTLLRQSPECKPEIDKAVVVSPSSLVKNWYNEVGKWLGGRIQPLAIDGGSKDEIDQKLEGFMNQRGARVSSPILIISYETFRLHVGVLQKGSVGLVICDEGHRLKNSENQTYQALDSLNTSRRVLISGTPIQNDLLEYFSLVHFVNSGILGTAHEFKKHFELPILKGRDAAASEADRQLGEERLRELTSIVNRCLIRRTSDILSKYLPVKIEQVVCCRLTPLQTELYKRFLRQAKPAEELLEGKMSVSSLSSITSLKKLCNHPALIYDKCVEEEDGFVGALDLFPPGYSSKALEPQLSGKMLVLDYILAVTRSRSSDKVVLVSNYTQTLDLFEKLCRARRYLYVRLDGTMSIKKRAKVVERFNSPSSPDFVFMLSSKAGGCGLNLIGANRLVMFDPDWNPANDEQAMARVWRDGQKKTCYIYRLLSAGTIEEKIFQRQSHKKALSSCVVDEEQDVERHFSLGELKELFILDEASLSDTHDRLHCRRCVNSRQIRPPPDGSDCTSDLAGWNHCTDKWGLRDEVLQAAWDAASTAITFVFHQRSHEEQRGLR
Each line names hits and unclear results; the compound was inactive in the other large screens; ! = a repeat was not active.

Cc1ccc(S(=O)(=O)Nc2ccc3c(c2)C(=O)N([C@H](C)CO)C[C@@H](C)[C@H](CN(C)C)OCCCC[C@H](C)O3)cc1	none (no result: dFosB act)
CO[C@@H]1CC[C@@H]2CCN(C)C(=O)[C@H](C)CN(C)C(=O)c3cccc(C#N)c3OC[C@H]1O2	none (no result: dFosB act)
CN(C)C(=O)c1ccc(-c2ccc([C@H]3[C@H]4CN(S(C)(=O)=O)CCCCN4[C@H]3CO)cc2)cc1	MLL AF4-AF9 inh 34 (no result: dFosB act)
O=[N+]([O-])c1ccc2[nH]nc(-c3ccccc3)c2c1	none (no result: DENV2 CPE, MLL AF4-AF9 inh, RAD52 inh, RAD54 inh)
CCNC(=O)[C@H]1[C@H](CO)[C@H]2Cn3c(ccc(-c4ccccc4)c3=O)[C@@H]1N2Cc1cccnc1	none (no result: dFosB act)
CC1NC(=O)NC1CCCCCC(=O)NCCc1ccccc1 (stereo not drawn)	MLL AF4-AF9 inh 77
CCN(CC)S(=O)(=O)c1ccc(Cl)c(NC(=O)c2ccccc2C)c1	none (no result: DENV2 CPE, GSIS activator, MLL AF4-AF9 inh, RAD52 inh)
C[C@@H]1CN([C@@H](C)CO)C(=O)c2cccc(NS(=O)(=O)c3cn(C)cn3)c2O[C@@H]1CN(C)Cc1ccc(C(F)(F)F)cc1	DENV2 CPE 22 (no result: dFosB act)
CCOC(=O)Cc1csc(NC(=O)/C=C/c2ccc(Br)o2)n1	MLL AF4-AF9 inh 33
C[C@@H]1CN([C@H](C)CO)S(=O)(=O)c2ccc(C3=CCCC3)cc2O[C@H]1CN(C)C(=O)c1ccncc1	DENV2 CPE 45 (no result: dFosB act)
Cc1noc(C)c1S(=O)(=O)N(C)C[C@H]1Oc2ccc(NC(=O)C3CCCCC3)cc2CC(=O)N([C@@H](C)CO)C[C@H]1C	none (no result: dFosB act)
C[C@@H]1CN([C@H](C)CO)S(=O)(=O)c2ccc(-c3cccnc3)cc2O[C@H]1CN(C)Cc1ccncc1	none (no result: dFosB act)
COC(=O)C1(C(=O)OC)c2ncccc2N(S(=O)(=O)c2ccc(C)cc2)C1CC(=O)c1ccccc1 (stereo not drawn)	DENV2 CPE 21 (no result: MLL AF4-AF9 inh, dFosB act, RAD54 inh)
O=C(Nc1cc(F)ccc1F)N[C@@H]1CC[C@H](CCNC(=O)c2cnccn2)O[C@@H]1CO	DENV2 CPE 34 (no result: dFosB act)
COc1ccc(NC(=O)N2[C@@H]3CNC[C@H]2C3c2ccc(-c3ccccc3C)cc2)cc1 (stereo partly drawn)	DENV2 CPE inconclusive, RAD52 inh 64! (no result: dFosB act, RAD54 inh)
O=C(C[C@@H]1C=C[C@H](NC(=O)Cc2cccnc2)[C@@H](CO)O1)Nc1ccc(-c2ccccc2)cc1	none (no result: dFosB act, RAD54 inh)
C[C@H](CO)N1C[C@H](C)[C@H](CN(C)S(=O)(=O)c2cccs2)Oc2ccc(NS(=O)(=O)c3ccc(F)cc3)cc2C1=O	none (no result: dFosB act)
O=C(c1cccnc1)N1C[C@H]2[C@@H](c3ccccc31)[C@H](CO)N2C(=O)Nc1ccc(F)cc1	DENV2 CPE 67 (no result: dFosB act)
N#C[C@@H]1[C@H](c2ccc(-c3cncnc3)cc2)[C@@H](CO)N1C(=O)CN1CCOCC1	DENV2 CPE 50 (no result: dFosB act)
C[C@@H]1CCCCO[C@@H](CN(C)S(=O)(=O)c2ccc(F)cc2)[C@H](C)CN([C@@H](C)CO)C(=O)c2cc(NC(=O)Nc3ccc(C(F)(F)F)cc3)ccc2O1	none (no result: dFosB act)
CCN1CCN(Cc2ccc(NC(=O)c3ccc(C)c(NC(=O)c4cncc(-c5cccs5)c4)c3)cc2C(F)(F)F)CC1	none (no result: DENV2 CPE, GSIS activator, MLL AF4-AF9 inh, RAD52 inh)
COC(=O)c1cc2nc(-c3ccc(OC)c(OC)c3)cc(C(F)(F)F)n2n1	none (no result: DENV2 CPE, GSIS activator, MLL AF4-AF9 inh, RAD52 inh)
C[C@@H]1CN([C@H](C)CO)C(=O)c2cc(C3=CCCC3)cnc2O[C@@H]1CN(C)C(=O)Nc1ccc(C(F)(F)F)cc1	DENV2 CPE 32.7 (no result: dFosB act)
COCCCNC(=O)[C@]1(Cc2ccccc2N=[N+]=[N-])N=C(c2ccc(OCCCO)cc2)O[C@@H]1c1ccccc1	DENV2 CPE inconclusive (no result: GSIS activator, dFosB act)
C[C@H](CO)N1C[C@H](C)[C@H](CN(C)CC2CCCCC2)Oc2c(NC(=O)C3CC3)cccc2C1=O	DENV2 CPE 36 (no result: dFosB act)
COc1ccc(C2=NOC(C(=O)Nc3cccnc3)C2)cc1OC (stereo not drawn)	GSIS activator 75
Cc1cccn2cc(CCNS(=O)(=O)c3cccs3)nc12	GSIS activator 42
O=C(NC(c1ccc(Cl)cc1)c1cc(Cl)c2cccnc2c1O)c1cccnc1 (stereo not drawn)	none (no result: DENV2 CPE, MLL AF4-AF9 inh, RAD52 inh)
CNC(=O)C[C@H]1CC[C@H]2[C@H](COc3ccc(NC(=O)c4ccc(F)c(F)c4)cc3C(=O)N2C)O1	DENV2 CPE inconclusive (no result: dFosB act)
Cc1noc(C)c1NC(=O)N(C)C[C@@H]1Oc2ccc(NC(=O)C3CCCCC3)cc2CC(=O)N([C@@H](C)CO)C[C@@H]1C	DENV2 CPE 31 (no result: dFosB act)
CC(C)(C)n1nnnc1C(c1cc2ccccc2o1)N1CCOCC1 (stereo not drawn)	DENV2 CPE 107 (no result: dFosB act, RAD54 inh)
O=C(c1ccccc1)N1CC[C@@H]2[C@@H](CO)Nc3ccc(C#Cc4cccc(F)c4)cc3[C@@H]21	DENV2 CPE 23 (no result: MLL AF4-AF9 inh, dFosB act, RAD52 inh)
CNC[C@@H]1Oc2ccc(NC(=O)CCCN(C)C)cc2C(=O)N([C@@H](C)CO)C[C@@H]1C	none (no result: dFosB act)
O=C(Nc1nnc(-c2ccc(F)cc2)s1)Nc1ccccc1F	none (no result: dFosB act)
C[C@@H]1CN([C@H](C)CO)C(=O)CCCn2cc(nn2)CO[C@@H]1CN(C)S(=O)(=O)c1ccccc1F	none (no result: dFosB act)
Cc1ccc(-c2nc3ncccn3c2N)cc1	none (no result: dFosB act, RAD54 inh)
COc1cccc(-c2ccc(C3[C@H]4CNC[C@@H]3N4C(=O)Nc3ccc(C(F)(F)F)cc3)cc2)c1 (stereo partly drawn)	DENV2 CPE 33! (no result: MLL AF4-AF9 inh, dFosB act, RAD52 inh, RAD54 inh)
Cc1cnc(C(=O)OC(C)C(=O)Nc2ccc(Oc3ccccc3)cc2)cn1 (stereo not drawn)	none
O=C(O)C1CCN(C(=O)CSc2nc3ccccc3c(=O)n2Cc2ccccc2)CC1	GSIS activator 43
O=C(c1cccc(F)c1)N1CC[C@@H]2[C@H](CO)Nc3ccc(C#Cc4ccc(F)cc4)cc3[C@@H]21	none (no result: dFosB act)
C[C@@H]1CN([C@@H](C)CO)C(=O)c2cc(NS(=O)(=O)c3cn(C)cn3)ccc2O[C@@H](C)CCCCO[C@@H]1CN(C)C(=O)C1CCCCC1	none (no result: dFosB act)
CC(=O)c1ccc(NC(=O)C2(c3ccccc3)CC2(Cl)Cl)cc1 (stereo not drawn)	MLL AF4-AF9 inh 32.8 (no result: RAD54 inh)
